Drawing on PubChem BioAssay (EPA / NIEHS), this text covers outcome and AC50 for six molecules.

Values joined by “and” are separate entries in the source; they are usually repeats but may differ in a detail not shown here. Equal values may be shown once. Records with an inconclusive call do not appear. Active and inactive are the calls of the source. How the source made its calls, unless noted: active means hit-call score of the fitted dose curve at least 0.9, where 1 is the maximum; inactive means score below 0.9.

Experiment [1] concerns the target PGR (gene 5241) (UniProt P06401). Description: TOX21_PR_BLA_Followup_Antagonist_ratio: Tox21 HEK293 Progesterone Receptor (PR) Antagonism Beta-lactamase Follow-Up Assay, Ratio (AID 2283934; active means hit-call score of the fitted dose curve at least 0.9, where 1 is the maximum;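 further: PR-UAS-bla HEK293T cells stimulated with 1 nM R5020 agonist for 16 hr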). In short, it runs like this: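 Readout is the blue/green (ch2/ch1) substrate cleavage ratio after 2 hours at room temperature, following 16 hr co-treatment of PR-bla HEK293T cells with compound and 1nM promegestone. Multiplexed CellTiter-Glo viability flags cytotoxicity; DMSO baseline.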

Experiment [2] shares this target. Description: TOX21_PR_LUC_Followup_Agonist: Tox21 HEK293 Progesterone Receptor (PR) Agonism Luciferase Follow-Up Assay (AID 2283937). Put shortly: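 Agonism scored as luciferase induction over DMSO, read by ONE-Glo after 30 min at RT. Compounds were incubated 16 h at 37C on HEK293-PR-A-luc cells (3,000/well, pre-plated 5 h) previously grown 5 days in charcoal-stripped serum.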

Experiment [3] addresses mouse Estrogen Receptor alpha (Era), Esr1 (gene 13982) (UniProt P19785). Description: NVS_NR_mERa: NovaScreen (NVS) Nuclear Receptor Binding Assay for mouse Estrogen Receptor alpha (Era) (AID 2283378; active means hit-call score of the fitted dose curve at least 0.9, where 1 is the maximum;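 further: hit means loss of bound radioligand signal relative to DMSO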). In short, it runs like this: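 Test chemicals competed against a specific radioligand for binding to cell-free mouse Era. Duplicate wells at 25 uM were read 18 hours later by filter-based radiodetection, with loss of signal against DMSO scored as activity.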

Experiment [4] addresses Peroxisome proliferator-activated receptor gamma (Homo sapiens) (UniProt P37231). Description: OT_PPARg_PPARgSRC1_0480: Odyssey Thera (OT) 8-hour Protein-Complementation Assay for Peroxisome Proliferator-activated Receptor Gamma / SRC-1 Co-activator (AID 2283387; active means hit-call score of the fitted dose curve at least 0.9, where 1 is the maximum;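 further: nuclear to cytoplasmic split Venus YFP fluorescence ratio reporting PPARg SRC-1 interaction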). Put shortly: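 Protein-fragment complementation of split Venus YFP reports PPARg/SRC-1 interaction in HEK293T (transfected 48 h before treatment), exposed 8 h. Readout: N/C fluorescence ratio at 488 nm from imaging, Draq5 for segmentation, positive fit relative to DMSO.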

The nature of experiment [5]: CCTE_Shafer_MEA_acute_burst_duration_mean: CCTE's Neural Acute Assay for Mean Burst Duration, Shafer Lab (AID 2284014).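 Further: hits are decreases in mean burst duration relative to DMSO controls.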 In short, it runs like this:
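Acute exposure of mature rat cortical networks (DIV 13 or 15) grown on microelectrode arrays to 0.03-40 uM compound. Mean burst duration compared with the 40-min pre-dose baseline over a 40-min post-dose recording at 37 C.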

The nature of experiment [6]: CCTE_Shafer_MEA_acute_per_burst_spike_number_mean: CCTE's Neural Acute Assay for Average Number of Spikes Per Burst, Shafer Lab (AID 2284015).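 Further: hits are decreases in mean spikes per burst versus baseline.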 In short, it runs like this: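 Percent change in mean spikes per single-electrode burst is compared between a 40 min baseline and a 40 min recording with compound (0.03-40 uM). Cultures were rat cortical neurons on MEA plates at DIV 13 or 15, recorded at 37 C, with DMSO as the negative control.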

Experiment [7] is described as follows: CCTE_Shafer_MEA_acute_interburst_interval_mean: CCTE's Neural Acute Assay for Mean Interburst Interval, Shafer Lab (AID 2284016).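 Further: percent change of mean interburst interval versus each well's own pre-dose baseline; curves fitted for decrease in interburst interval relative to DMSO.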 In short, it runs like this: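 Percent change in mean single-electrode interburst interval was calculated per well from 40 min recordings before and after compound (0.03-40 uM). Recordings were made at 37 C on rat cortical cultures at DIV 13 or 15, with spikes detected at 8x rms threshold.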

The nature of experiment [8]: CCTE_Shafer_MEA_acute_burst_percentage_mean: CCTE's Neural Acute Assay for Percentage of Spikes in a Burst, Shafer Lab (AID 2284017).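 On AC50: curve fitted for loss of signal so potency reflects decreased burst percentage.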 In short, it runs like this: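 Well-level mean burst percentage from a 40-min recording after compound (0.03-40 uM) expressed as percent change from a 40-min baseline at 37C. Cultures: primary rat cortical neurons on MEA, dosed on DIV 13 or 15; fitted downward relative to DMSO.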

Experiment [9] in a line: CCTE_Shafer_MEA_acute_burst_percentage_std: CCTE's Neural Acute Assay for Standard Deviation of Burst Percentage, Shafer Lab (AID 2284018).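 Further: fitted in the negative direction so actives lower burst percentage SD.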 Put shortly:
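Primary rat cortical neurons on 16-electrode MEA wells were recorded 40 min at baseline (DIV 13 or 15), then 40 min after compound (0.03-40 uM), at 37 C. Well value is SD across electrodes of spikes-in-bursts/total spikes; endpoint is percent change, DMSO-referenced.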

Experiment [10] in a line: CCTE_Shafer_MEA_acute_per_network_burst_electrodes_number_mean: CCTE's Neural Acute Assay for Mean Number of Electrodes in a Network Burst, Shafer Lab (AID 2284021).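 Further: curves fitted for decreases only so hits reduce electrodes per burst.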 In short, it runs like this: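 Cultures of rat cortex neurons were exposed on DIV 13 or 15 to compounds at 0.03-40 uM in at least three wells each. Activity over 40 min before and 40 min after exposure at 37 C gave the percent change in electrodes per network burst.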

Experiment [11] is described as follows: CCTE_Shafer_MEA_acute_synchrony_index: CCTE's Neural Acute Assay for Synchrony, Shafer Lab (AID 2284027).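 Further: network synchrony index of spontaneous spiking in primary rat cortical neurons on MEAs; fitted for loss of signal so actives lower synchrony relative to DMSO.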 Put shortly:
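The synchrony index is taken as percent change per well between a 40 min baseline and a 40 min recording with compound (0.03–40 uM), at 37C. Rat cortical cultures on multiwell MEAs at DIV 13 or 15, spike threshold 8× rms noise.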

A short description of experiment [12]: CCTE_Shafer_MEA_acute_LDH: CCTE's Lactate Dehydrogenase Assay for Cytotoxicity in the Neural Acute Assay, Shafer Lab (AID 2284086; active means hit-call score of the fitted dose curve at least 0.9, where 1 is the maximum;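 further: active means LDH release rises above DMSO vehicle level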). In short, it runs like this: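 LDH released during 40 min compound exposure of primary rat cortical cultures, quantified by absorbance at 490 nm in collected medium. Fitting direction positive versus DMSO vehicle.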
Read-out in experiment [13]: Monokine induced gamma interferon (MIG), CXCL9 (gene 4283)
The experiment is described as follows: BSK_KF3CT_MIG: BioMAP Diversity Plus: KF3CT Assay for Monokine induced gamma interferon (MIG) Biomarker Activity (AID 2284248). The following applies: primary human keratinocytes with fibroblasts. In short, it runs like this:
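The assay uses a co-culture of human keratinocytes and foreskin fibroblasts. Measurement occurs 24 hours after dosing, with MIG detected by ELISA and the DMSO control as baseline.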

Read-out in experiment [14]: Interferon-inducible T-cell alpha chemoattractant (ITAC), CXCL11 (gene 6373)
Description: BSK_hDFCGF_ITAC: BioMAP Diversity Plus: hDFCGF Assay for Interferon-inducible T-cell alpha chemoattractant (ITAC) Biomarker Activity (AID 2284251). The following applies: primary human foreskin fibroblasts. Put shortly:
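Chemical dosing of primary human foreskin fibroblast cultures preceded ELISA measurement of I-TAC at 24 h. Response was analysed in the positive direction using DMSO as baseline, while parallel SRB staining measured cytotoxicity.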

Read-out in experiment [15]: Plasminogen activator inhibitor-1 (PAI1), SERPINE1 (gene 5054)
Description: BSK_KF3CT_PAI1: BioMAP Diversity Plus: KF3CT Assay for Plasminogen activator inhibitor-1 (PAI1) Biomarker Activity (AID 2284252). The conditions noted are these: primary human keratinocytes with fibroblasts. In short, it runs like this: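 PAI-1 levels quantified by ELISA after 24 h compound exposure of primary human skin keratinocytes co-cultured with fibroblasts. Activity is the gain relative to DMSO; cytotoxicity tracked in parallel cultures via SRB staining.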

Read-out in experiment [16]: Intercellular Adhesion Molecule 1 (ICAM1), ICAM1 (gene 3383)
The experiment is described as follows: BSK_BE3C_ICAM1: BioMAP Diversity Plus: BE3C Assay for Intercellular Adhesion Molecule 1 (ICAM1) Biomarker Activity (AID 2284278).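 On outcome: cell-surface ICAM-1 protein level quantified by ELISA.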 The following applies: primary human bronchial epithelial cells. Put shortly: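 ICAM-1 quantified by ELISA and fitted against DMSO baseline, 24 h post-dosing in BE3C cultures of primary human lung bronchial epithelial cells. Cytotoxicity checked in parallel cultures by total protein SRB staining.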

Read-out in experiment [17]: Interferon-inducible T-cell alpha chemoattractant (ITAC), CXCL11 (gene 6373)
Description: BSK_BE3C_ITAC: BioMAP Diversity Plus: BE3C Assay for Interferon-inducible T-cell alpha chemoattractant (ITAC) Biomarker Activity (AID 2284279). The conditions noted are these: primary human bronchial epithelial cells. Put shortly: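 ELISA read-out of I-TAC after 24 h chemical dosing of human lung primary bronchial epithelial cells; gain-of-signal fit vs DMSO baseline. Parallel SRB total-protein staining (0.1% SRB, 10% TCA fixation, 560 nm) assessed cytotoxicity.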

Read-out in experiment [18]: Interleukin-8 (IL8), CXCL8 (gene 3576)
The experiment is described as follows: BSK_BE3C_IL8: BioMAP Diversity Plus: BE3C Assay for Interleukin-8 (IL8) Biomarker Activity (AID 2284280). The following applies: primary human bronchial epithelial cells. In short, it runs like this: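 Measured at 24 h after treatment, IL-8 from human primary bronchial epithelial cells is determined by ELISA, and the response is modelled as increasing relative to DMSO negative control.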

Read-out in experiment [19]: Epidermal growth factor receptor (EGFR), EGFR (gene 1956)
The experiment is described as follows: BSK_BE3C_EGFR: BioMAP Diversity Plus: BE3C Assay for Epidermal growth factor receptor (EGFR) Biomarker Activity (AID 2284281). The following applies: primary human bronchial epithelial cells. Put shortly:
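Measured 24 h after dosing in primary human bronchial epithelial cultures, EGFR was read by ELISA; gain of signal over DMSO control defined activity.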

Read-out in experiment [20]: Matrix Metallopeptidase 9 (MMP9), MMP9 (gene 4318)
The experiment is described as follows: BSK_BE3C_MMP9: BioMAP Diversity Plus: BE3C Assay for Matrix Metallopeptidase 9 (MMP9) Biomarker Activity (AID 2284283). The conditions noted are these: primary human bronchial epithelial cells. In short, it runs like this: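 Cells were dosed, incubated 24 h, then assayed for MMP-9 by ELISA; activity was fitted upward against DMSO. The system used human lung primary bronchial epithelial cells, with SRB total-protein staining run alongside for cytotoxicity.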

Chain of PGR (gene 5241) (P06401 whole entry, looked up): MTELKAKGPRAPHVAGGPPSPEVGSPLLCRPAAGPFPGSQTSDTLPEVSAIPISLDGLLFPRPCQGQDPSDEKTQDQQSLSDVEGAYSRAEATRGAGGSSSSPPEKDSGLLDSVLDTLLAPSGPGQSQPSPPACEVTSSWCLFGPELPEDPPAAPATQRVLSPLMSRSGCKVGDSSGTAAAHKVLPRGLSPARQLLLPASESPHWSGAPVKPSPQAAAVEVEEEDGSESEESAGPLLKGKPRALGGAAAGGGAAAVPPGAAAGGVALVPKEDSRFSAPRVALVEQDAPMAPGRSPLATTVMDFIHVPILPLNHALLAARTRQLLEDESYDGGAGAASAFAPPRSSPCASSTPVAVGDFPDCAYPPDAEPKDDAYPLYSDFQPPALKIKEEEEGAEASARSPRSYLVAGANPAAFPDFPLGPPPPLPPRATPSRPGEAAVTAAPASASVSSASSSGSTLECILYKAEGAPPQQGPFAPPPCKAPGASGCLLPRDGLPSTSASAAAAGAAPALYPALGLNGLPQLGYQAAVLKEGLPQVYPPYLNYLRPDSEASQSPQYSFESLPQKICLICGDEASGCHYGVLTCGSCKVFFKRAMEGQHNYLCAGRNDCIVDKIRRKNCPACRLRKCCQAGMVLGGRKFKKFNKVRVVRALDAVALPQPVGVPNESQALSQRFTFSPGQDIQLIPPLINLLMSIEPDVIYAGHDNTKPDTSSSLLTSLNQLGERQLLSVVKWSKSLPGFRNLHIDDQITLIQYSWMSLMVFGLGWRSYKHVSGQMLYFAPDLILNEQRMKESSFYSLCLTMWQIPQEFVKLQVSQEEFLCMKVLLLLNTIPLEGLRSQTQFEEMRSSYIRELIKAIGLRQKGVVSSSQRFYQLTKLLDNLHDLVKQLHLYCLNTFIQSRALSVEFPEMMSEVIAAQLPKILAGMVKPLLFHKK
Chain of Peroxisome proliferator-activated receptor gamma (Homo sapiens) (P37231 whole entry, looked up, the tested form may be a part): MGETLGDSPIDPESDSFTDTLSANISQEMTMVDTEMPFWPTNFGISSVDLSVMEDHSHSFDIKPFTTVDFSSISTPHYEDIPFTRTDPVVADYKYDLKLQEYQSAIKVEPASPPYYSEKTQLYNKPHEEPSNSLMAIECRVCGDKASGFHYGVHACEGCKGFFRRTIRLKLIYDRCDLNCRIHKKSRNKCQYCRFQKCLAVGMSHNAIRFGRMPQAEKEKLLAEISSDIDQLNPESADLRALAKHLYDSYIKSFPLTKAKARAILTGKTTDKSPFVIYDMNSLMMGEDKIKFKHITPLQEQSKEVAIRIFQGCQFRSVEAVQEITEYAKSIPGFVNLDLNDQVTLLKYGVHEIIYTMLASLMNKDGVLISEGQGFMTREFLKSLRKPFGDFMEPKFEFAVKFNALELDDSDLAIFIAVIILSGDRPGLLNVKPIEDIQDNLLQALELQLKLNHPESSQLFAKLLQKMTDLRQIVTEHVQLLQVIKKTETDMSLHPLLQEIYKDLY
Chain of mouse Estrogen Receptor alpha (Era), Esr1 (gene 13982) (P19785 whole entry, looked up): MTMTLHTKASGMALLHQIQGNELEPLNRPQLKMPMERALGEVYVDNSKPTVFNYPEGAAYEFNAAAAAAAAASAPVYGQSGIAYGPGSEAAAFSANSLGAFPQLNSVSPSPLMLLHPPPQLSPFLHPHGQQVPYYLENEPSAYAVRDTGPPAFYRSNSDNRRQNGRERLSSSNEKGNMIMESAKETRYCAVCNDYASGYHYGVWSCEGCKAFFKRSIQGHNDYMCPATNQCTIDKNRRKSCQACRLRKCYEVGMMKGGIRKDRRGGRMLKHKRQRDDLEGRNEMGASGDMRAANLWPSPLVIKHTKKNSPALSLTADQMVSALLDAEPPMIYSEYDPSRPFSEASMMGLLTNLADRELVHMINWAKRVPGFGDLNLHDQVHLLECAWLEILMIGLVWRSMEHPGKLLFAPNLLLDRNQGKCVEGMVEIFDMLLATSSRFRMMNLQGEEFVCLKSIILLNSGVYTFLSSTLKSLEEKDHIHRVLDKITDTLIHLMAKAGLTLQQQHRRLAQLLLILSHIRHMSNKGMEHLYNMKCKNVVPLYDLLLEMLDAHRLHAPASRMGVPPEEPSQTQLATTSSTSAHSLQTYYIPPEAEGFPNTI

Take `C[C@]12CC[C@H]3[C@@H](CC[C@@]45O[C@@H]4C(O)=C(C#N)C[C@]35C)[C@@H]1CC[C@@H]2O`: the result with PGR (gene 5241) [1] and with PGR (gene 5241) [2] was inactive.
With `O=[N+]([O-])c1cc(C(F)(F)F)c(Cl)c([N+](=O)[O-])c1Cl`, in experiment [3], the outcome was inactive.
For `O=[N+]([O-])O`, the molecule was called inactive in experiment [4], in experiment [5], in experiment [6], in [7], in [8] and in experiment [9]. Moreover, the call in experiment [10], in experiment [11], in experiment [12], in [13], in [14] and in experiment [15] was inactive. The result in [16], in [17], in [18], in experiment [19] and in experiment [20] was inactive.
`Oc1ccc(C2(c3ccc(O)cc3)c3ccccc3-c3ccccc32)cc1`: the AC50 in experiment [3] was 432 nM (active); in [6] it was 20.5 µM (active); in experiment [8] it was 24.8 µM (active); in experiment [9], 22.8 µM (active); in experiment [11], 25.4 µM (active); in [13], 7.47 µM (active) and 7.4 µM (active). The AC50 in experiment [14] was 1.8 µM (active) and 1.21 µM (active); in experiment [15], 5.43 µM (active); in experiment [16] it was 7.57 µM (active) and 7.24 µM (active); in [17] it was 5.43 µM (active) and 5.42 µM (active); in [18], 6.88 µM (active) and 5.35 µM (active); in [20] it was 383 nM (active) and 5.33 µM (active). Besides, the call in experiment [5], in experiment [7], in experiment [10], in experiment [12] and in experiment [19] was inactive.
On to `N#Cc1cc(I)c(O)c(I)c1`, for which the result with PGR (gene 5241) [1] and with PGR (gene 5241) [2] was inactive.
Turning to `CCCC=NO`, the result in experiment [4] was inactive.
